{
  "source": "PubChem BioAssay",
  "note": "Measured potencies and affinities stand elsewhere. Activity calls are given as the source filed them. No rule for the calls is given here.",
  "data": [
    {"test": "A2780 cell killing – plate reader, dry powder samples, cytotoxicity control, dose response (AID 743046)", "conditions": "A2780 ovarian cancer cytotoxicity; series mostly up to 35 µM", "values": [
      {"smiles": "CN1c2ccc(-c3ccc(C#N)cc3)cc2[C@@H]2[C@@H](CCN2C(=O)NC2CCCCC2)[C@@H]1CO", "outcome": "inactive"},
      {"smiles": "CN1c2ccc(C3=CCCCC3)cc2[C@H]2[C@H](CCN2C(=O)NC2CCCCC2)[C@@H]1CO", "outcome": "inactive"},
      {"smiles": "C[C@@H]1CCCCO[C@@H](CN(C)Cc2ccc(Cl)c(Cl)c2)[C@H](C)CN([C@H](C)CO)C(=O)c2cc(NS(=O)(=O)c3ccc(F)cc3)ccc2O1", "outcome": "inactive"},
      {"smiles": "C[C@@H]1CN([C@@H](C)CO)C(=O)Cc2cc(NC(=O)Nc3ccc(C(F)(F)F)cc3)ccc2O[C@H]1CN(C)Cc1ccc(Oc2ccccc2)cc1", "outcome": "inactive"},
      {"smiles": "Cc1ccc(S(=O)(=O)Nc2ccc3c(c2)C(=O)N([C@@H](C)CO)C[C@H](C)[C@H](CN(C)Cc2ccc(C(F)(F)F)cc2)OCCCC[C@@H](C)O3)cc1", "outcome": "inactive"},
      {"smiles": "CCCC#Cc1ccc2c(c1)O[C@H](CN(C)Cc1ccccc1)[C@@H](C)CN([C@H](C)CO)S2(=O)=O", "outcome": "inactive"},
      {"smiles": "Cc1ccc(S(=O)(=O)N(C)C[C@@H]2OCCCC[C@H](C)Oc3ccc(NS(=O)(=O)c4ccc(F)cc4)cc3C(=O)N([C@H](C)CO)C[C@H]2C)cc1", "outcome": "inactive"},
      {"smiles": "COc1ccc(S(=O)(=O)N(C)C[C@H]2Oc3ccc(NC(=O)Nc4ccc(C(F)(F)F)cc4)cc3CC(=O)N([C@H](C)CO)C[C@@H]2C)cc1", "outcome": "inactive"},
      {"smiles": "CNC[C@@H]1Oc2cc(C#CC3CCCCC3)ccc2S(=O)(=O)N([C@@H](C)CO)C[C@@H]1C", "outcome": "inactive"},
      {"smiles": "C[C@@H]1CCCCO[C@H](CN(C)C(=O)Nc2ccc(C(F)(F)F)cc2)[C@H](C)CN([C@@H](C)CO)C(=O)c2cc(NS(=O)(=O)c3ccc(Cl)cc3)ccc2O1", "outcome": "inactive"},
      {"smiles": "CO[C@H]1CN(C)C(=O)c2cc(NC(=O)c3nc4ccccc4s3)ccc2OC[C@H](C)N(Cc2cccnc2)C[C@H]1C", "outcome": "inactive"},
      {"smiles": "C[C@H](CO)N1C[C@H](C)[C@H](CN(C)S(=O)(=O)c2cccs2)OCCCC[C@H](C)Oc2ccc(NC(=O)NC3CCCCC3)cc2C1=O", "outcome": "inactive"},
      {"smiles": "C[C@H](CO)N1C[C@H](C)[C@H](CN(C)C(=O)NC2CCCCC2)Oc2cc(C#Cc3cccc(F)c3)ccc2S1(=O)=O", "outcome": "inactive"}
    ]},
    {"test": "OVCAR8 cell viability loss – plate reader, dry powder samples, PAX8 project, dose response (AID 743197)", "conditions": "series mostly up to 35 µM", "values": [
      {"smiles": "Cc1ccc(S(=O)(=O)N(C)C[C@@H]2Oc3cc(C#Cc4ccncc4)ccc3S(=O)(=O)N([C@@H](C)CO)C[C@H]2C)cc1", "outcome": "inactive"},
      {"smiles": "C[C@H]1CN([C@@H](C)CO)C(=O)c2cccc(NC(=O)Nc3ccc(F)cc3)c2O[C@H]1CN(C)C(=O)Nc1ccc(C(F)(F)F)cc1", "outcome": "inactive"},
      {"smiles": "COc1ccccc1-c1ccc2c(c1)O[C@H](CN(C)Cc1ccc3c(c1)OCO3)[C@H](C)CN([C@@H](C)CO)S2(=O)=O", "outcome": "inactive"},
      {"smiles": "Cc1ccc(S(=O)(=O)N(C)C[C@@H]2Oc3c(NC(=O)c4ccc(-c5nccs5)cc4)cccc3C(=O)N([C@@H](C)CO)C[C@@H]2C)cc1", "outcome": "inactive"},
      {"smiles": "C[C@@H]1CCCCO[C@@H](CN(C)Cc2ccc(C(F)(F)F)cc2)[C@H](C)CN([C@@H](C)CO)C(=O)c2cc(NS(=O)(=O)c3ccccc3)ccc2O1", "outcome": "inactive"},
      {"smiles": "C[C@@H]1CN([C@@H](C)CO)C(=O)c2cc(NC(=O)c3ccccc3)ccc2O[C@@H](C)CCCCO[C@H]1CN(C)Cc1ccc(C(F)(F)F)cc1", "outcome": "inactive"},
      {"smiles": "CC(C)CC#Cc1ccc2c(c1)O[C@H](CN(C)S(=O)(=O)c1ccc(F)cc1)[C@H](C)CN([C@@H](C)CO)S2(=O)=O", "outcome": "inactive"},
      {"smiles": "C[C@@H]1CN([C@H](C)CO)C(=O)c2cc(NS(=O)(=O)c3ccc(F)cc3)ccc2O[C@@H]1CN(C)Cc1ccc(C(F)(F)F)cc1", "outcome": "inactive"},
      {"smiles": "C[C@@H]1CCCCO[C@H](CN(C)C(=O)c2ccccc2)[C@@H](C)CN([C@@H](C)CO)C(=O)c2cc(NC(=O)Nc3ccc(C(F)(F)F)cc3)ccc2O1", "outcome": "inactive"},
      {"smiles": "COc1ccc(S(=O)(=O)N2CCCCN3[C@H](C2)[C@H](c2ccc(C#CC(C)C)cc2)[C@@H]3CO)cc1", "outcome": "inactive"},
      {"smiles": "C[C@H](CO)N1C[C@H](C)[C@H](CN(C)Cc2ccc3c(c2)OCO3)OCCCC[C@H](C)Oc2ccc(NS(=O)(=O)c3ccc(Cl)cc3)cc2C1=O", "outcome": "inactive"},
      {"smiles": "C[C@@H]1CCCCO[C@H](CN(C)C(=O)Cc2ccccc2)[C@H](C)CN([C@@H](C)CO)C(=O)c2cc(NC(=O)Nc3ccc(C(F)(F)F)cc3)ccc2O1", "outcome": "inactive"},
      {"smiles": "C[C@@H]1CN([C@H](C)CO)C(=O)c2cc(NC(=O)Nc3ccc(C(F)(F)F)cc3)ccc2O[C@@H](C)CCCCO[C@H]1CN(C)C(=O)Nc1ccc(F)cc1", "outcome": "inactive"},
      {"smiles": "C[C@H]1CN([C@@H](C)CO)C(=O)c2ccccc2-c2ccccc2CO[C@H]1CN(C)S(=O)(=O)c1ccc(C(F)(F)F)cc1", "outcome": "inactive"},
      {"smiles": "C[C@@H]1CN([C@@H](C)CO)C(=O)Cc2cc(NC(=O)Nc3ccc(F)cc3)ccc2O[C@H]1CN(C)Cc1ccc(Cl)c(Cl)c1", "outcome": "inactive"},
      {"smiles": "Cc1ccc(S(=O)(=O)N(C)C[C@H]2Oc3ccc(NC(=O)Nc4ccc(C(F)(F)F)cc4)cc3CC(=O)N([C@H](C)CO)C[C@@H]2C)cc1", "outcome": "inactive"},
      {"smiles": "C[C@@H]1CN([C@H](C)CO)C(=O)c2cc(NC(=O)Nc3ccc(F)cc3)ccc2O[C@@H](C)CCCCO[C@H]1CN(C)C(=O)Nc1ccc(F)cc1", "outcome": "inactive"},
      {"smiles": "CN1c2ccc(-c3ccc(C#N)cc3)cc2[C@@H]2[C@@H](CCN2C(=O)NC2CCCCC2)[C@@H]1CO", "outcome": "inactive"},
      {"smiles": "COc1ccc(S(=O)(=O)N(C)C[C@H]2Oc3ccc(NC(=O)Nc4ccc(C(F)(F)F)cc4)cc3CC(=O)N([C@H](C)CO)C[C@@H]2C)cc1", "outcome": "inactive"},
      {"smiles": "CNC[C@@H]1Oc2cc(C#CC3CCCCC3)ccc2S(=O)(=O)N([C@@H](C)CO)C[C@@H]1C", "outcome": "inactive"},
      {"smiles": "C[C@@H]1CCCCO[C@H](CN(C)C(=O)Nc2ccc(C(F)(F)F)cc2)[C@H](C)CN([C@@H](C)CO)C(=O)c2cc(NS(=O)(=O)c3ccc(Cl)cc3)ccc2O1", "outcome": "inactive"},
      {"smiles": "CO[C@H]1CN(C)C(=O)c2cc(NC(=O)c3nc4ccccc4s3)ccc2OC[C@H](C)N(Cc2cccnc2)C[C@H]1C", "outcome": "inactive"},
      {"smiles": "C[C@H](CO)N1C[C@H](C)[C@H](CN(C)S(=O)(=O)c2cccs2)OCCCC[C@H](C)Oc2ccc(NC(=O)NC3CCCCC3)cc2C1=O", "outcome": "inactive"},
      {"smiles": "C[C@H](CO)N1C[C@H](C)[C@H](CN(C)C(=O)NC2CCCCC2)Oc2cc(C#Cc3cccc(F)c3)ccc2S1(=O)=O", "outcome": "inactive"}
    ]}
  ]
}
